Test results as given in the supplement of paper PMC8728848.
The entries come from a sample that favours the strongest signals as a whole.

Columns and labels:
Assay in all cases: glycan array binding signal (z-score within array); higher = stronger binding
Conditions in all cases: glycan notation: IUPAC condensed, linker removed
[1] = system: GlcNAc(a1-3)Gal(b1-4)GlcNAc
Outline: (§1)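 Glycan array data came from 3228 arrays in the Consortium for Functional Glycomics database, and only arrays with an available protein sequence were kept. Glycan names were put into IUPAC-condensed notation, and columns mapping to the same glycan were averaged. The binding signal is a within-array Z-score, averaged across arrays of one protein sequence run at different concentrations or buffers and across linkers. A negative Z-score can be read as non-binding.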

[2] = system: GlcNAc(a1-4)Gal(b1-4)GlcNAc(b1-3)Gal(b1-4)GlcNAc
Outline: as §1

[3] = system: GlcNAc(a1-4)Gal(b1-4)GlcNAc(b1-3)Gal(b1-4)[Fuc(a1-3)]GlcNAc(b1-3)Gal(b1-4)[Fuc(a1-3)]GlcNAc
Outline: as §1

[4] = system: GlcNAc(b1-2)Man(a1-3)[GlcNAc(b1-2)Man(a1-6)]Man(b1-4)GlcNAc(b1-4)[Fuc(a1-6)]GlcNAc
Outline: as §1

[5] = system: GlcNAc(b1-2)[GlcNAc(b1-4)]Man(a1-3)[GlcNAc(b1-2)Man(a1-6)]Man(b1-4)GlcNAc(b1-4)GlcNAc
Outline: as §1

[6] = system: GlcNAc(b1-2)Gal(b1-3)GalNAc
Outline: as §1

[7] = system: GlcNAc(b1-2)[GlcNAc(b1-4)]Man(a1-3)[GlcNAc(b1-4)][GlcNAc(b1-2)[GlcNAc(b1-6)]Man(a1-6)]Man(b1-4)GlcNAc(b1-4)GlcNAc
Outline: as §1

[8] = system: GlcNAc(b1-2)[GlcNAc(b1-6)]Man(a1-6)[GlcNAc(b1-2)Man(a1-3)]Man(b1-4)GlcNAc(b1-4)GlcNAc
Outline: as §1

[9] = system: GlcNAc(b1-2)Man(a1-3)[GlcNAc(b1-2)Man(a1-6)]Man(b1-4)GlcNAc(b1-4)GlcNAc
Outline: as §1

[10] = system: GlcNAc(b1-2)[GlcNAc(b1-6)]Man(a1-6)[GlcNAc(b1-2)Man(a1-3)]Man(b1-4)GlcNAc(b1-4)[Fuc(a1-6)]GlcNAc
Outline: as §1

[11] = system: GlcNAc(b1-3)Gal(b1-4)GlcNAc(b1-2)[GlcNAc(b1-3)Gal(b1-4)GlcNAc(b1-6)]Man(a1-6)[GlcNAc(b1-3)Gal(b1-4)GlcNAc(b1-2)Man(a1-3)]Man(b1-4)GlcNAc(b1-4)GlcNAc
Outline: as §1

[12] = system: GlcNAc(b1-3)Gal(b1-4)GlcNAc(b1-3)Gal(b1-4)GlcNAc(b1-2)[GlcNAc(b1-3)Gal(b1-4)GlcNAc(b1-3)Gal(b1-4)GlcNAc(b1-6)]Man(a1-6)[GlcNAc(b1-3)Gal(b1-4)GlcNAc(b1-3)Gal(b1-4)GlcNAc(b1-2)Man(a1-3)]Man(b1-4)GlcNAc(b1-4)[Fuc(a1-6)]GlcNAc
Outline: as §1

[13] = system: GlcNAc(b1-3)Gal(b1-4)GlcNAc(b1-3)Gal(b1-4)GlcNAc(b1-3)Gal(b1-4)GlcNAc(b1-2)Man(a1-3)[GlcNAc(b1-3)Gal(b1-4)GlcNAc(b1-3)Gal(b1-4)GlcNAc(b1-3)Gal(b1-4)GlcNAc(b1-2)Man(a1-6)]Man(b1-4)GlcNAc(b1-4)GlcNAc
Outline: as §1

[14] = system: GlcNAc(b1-3)Gal(b1-4)GlcNAc(b1-3)Gal(b1-4)GlcNAc(b1-3)Gal(b1-4)GlcNAc(b1-2)[GlcNAc(b1-3)Gal(b1-4)GlcNAc(b1-3)Gal(b1-4)GlcNAc(b1-3)Gal(b1-4)GlcNAc(b1-6)]Man(a1-6)[GlcNAc(b1-3)Gal(b1-4)GlcNAc(b1-3)Gal(b1-4)GlcNAc(b1-3)Gal(b1-4)GlcNAc(b1-2)Man(a1-3)]Man(b1-4)GlcNAc(b1-4)[Fuc(a1-6)]GlcNAc
Outline: as §1

[15] = system: GlcNAc(b1-3)Gal(b1-4)GlcNAc(b1-3)Gal(b1-4)GlcNAc(b1-3)Gal(b1-4)GlcNAc(b1-3)Gal(b1-4)GlcNAc(b1-2)Man(a1-3)[GlcNAc(b1-3)Gal(b1-4)GlcNAc(b1-3)Gal(b1-4)GlcNAc(b1-3)Gal(b1-4)GlcNAc(b1-3)Gal(b1-4)GlcNAc(b1-2)Man(a1-6)]Man(b1-4)GlcNAc(b1-4)GlcNAc
Outline: as §1

[16] = system: GlcNAc(b1-3)Gal(b1-4)GlcNAc(b1-3)Gal(b1-4)GlcNAc(b1-3)Gal(b1-4)GlcNAc(b1-3)Gal(b1-4)GlcNAc(b1-2)[GlcNAc(b1-3)Gal(b1-4)GlcNAc(b1-3)Gal(b1-4)GlcNAc(b1-3)Gal(b1-4)GlcNAc(b1-3)Gal(b1-4)GlcNAc(b1-6)]Man(a1-6)[GlcNAc(b1-3)Gal(b1-4)GlcNAc(b1-3)Gal(b1-4)GlcNAc(b1-3)Gal(b1-4)GlcNAc(b1-3)Gal(b1-4)GlcNAc(b1-2)Man(a1-3)]Man(b1-4)GlcNAc(b1-4)[Fuc(a1-6)]GlcNAc
Outline: as §1

[17] = system: GlcNAc(a1-4)Gal(b1-4)GalNAc
Outline: as §1

[18] = system: GlcNAc(b1-2)Man(a1-3)[GlcNAc(b1-4)][GlcNAc(b1-2)Man(a1-6)]Man(b1-4)GlcNAc(b1-4)[Fuc(a1-6)]GlcNAc
Outline: as §1

[19] = system: GlcNAc(b1-3)Gal(b1-4)GlcNAc(b1-3)Gal(b1-4)GlcNAc(b1-2)Man(a1-3)[GlcNAc(b1-3)Gal(b1-4)GlcNAc(b1-3)Gal(b1-4)GlcNAc(b1-2)Man(a1-6)]Man(b1-4)GlcNAc(b1-4)GlcNAc
Outline: as §1

[20] = system: GlcNAc(b1-3)Gal(b1-4)GlcNAc(b1-6)[GlcNAc(b1-3)Gal(b1-3)]GalNAc
Outline: as §1

Substance: BambL (Burhholderia ambifaria), Q0B4G1
- glycan array binding signal (z-score) [1]: -0.316
- glycan array binding signal (z-score) [2]: -0.278
- glycan array binding signal (z-score) [3]: 0.185
- glycan array binding signal (z-score) [4]: 0.071
- glycan array binding signal (z-score) [5]: -0.291

Substance: SiiE (Salmonella typhimurium), A0A0H3NVH0
- glycan array binding signal (z-score) [6]: 0.158
- glycan array binding signal (z-score) [7]: -1.05
- glycan array binding signal (z-score) [8]: 3.14

Substance: AgI/IIC123-GFP (Streptococcus mutans)
- glycan array binding signal (z-score) [9]: -0.346
- glycan array binding signal (z-score) [10]: -0.127
- glycan array binding signal (z-score) [11]: 0.224
- glycan array binding signal (z-score) [12]: 5.15
- glycan array binding signal (z-score) [13]: 3.88
- glycan array binding signal (z-score) [14]: 9
- glycan array binding signal (z-score) [15]: -0.201
- glycan array binding signal (z-score) [16]: 7.4

Substance: Epa22
- glycan array binding signal (z-score) [17]: -0.638
- glycan array binding signal (z-score) [4]: -0.14

Substance: Wza (Escherichia coli), P0A930
- glycan array binding signal (z-score) [3]: 3.13
- glycan array binding signal (z-score) [8]: 0.119

Substance: AgI/II Vhelical-GFP (Streptococcus mutans)
- glycan array binding signal (z-score) [2]: 1.06
- glycan array binding signal (z-score) [5]: -0.187
- glycan array binding signal (z-score) [13]: 0.722

Substance: GspB (Streptococcus gordonii), Q939N5
- glycan array binding signal (z-score) [1]: 2.63

Substance: Actinohivin (Actinomycete K97)
- glycan array binding signal (z-score) [12]: 0.545

Substance: LcI (Legionella pneumophila)
- glycan array binding signal (z-score) [18]: -0.447
- glycan array binding signal (z-score) [7]: -0.477
- glycan array binding signal (z-score) [19]: 3.83
- glycan array binding signal (z-score) [20]: -0.064
